In article PMC4336329 (PLoS ONE, 2015):
Screen size: about 310,000 compounds; about 14,000 (4.5%) showed an effect of 50% or more. Effects have a minus sign here. For the sample, strong results were picked, then their nearest neighbours and some compounds at random.

biological target: human ether-à-go-go-related gene (hERG) potassium channel (human, UniProt Q12809); assay: primary screen, population patch clamp on CHO cells stably expressing hERG; higher = less effect of the substance
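Also: peak tail current of the secondary pulse compared with the same well before compound.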

Chain of human ether-à-go-go-related gene (hERG) potassium channel (Q12809 whole entry, looked up): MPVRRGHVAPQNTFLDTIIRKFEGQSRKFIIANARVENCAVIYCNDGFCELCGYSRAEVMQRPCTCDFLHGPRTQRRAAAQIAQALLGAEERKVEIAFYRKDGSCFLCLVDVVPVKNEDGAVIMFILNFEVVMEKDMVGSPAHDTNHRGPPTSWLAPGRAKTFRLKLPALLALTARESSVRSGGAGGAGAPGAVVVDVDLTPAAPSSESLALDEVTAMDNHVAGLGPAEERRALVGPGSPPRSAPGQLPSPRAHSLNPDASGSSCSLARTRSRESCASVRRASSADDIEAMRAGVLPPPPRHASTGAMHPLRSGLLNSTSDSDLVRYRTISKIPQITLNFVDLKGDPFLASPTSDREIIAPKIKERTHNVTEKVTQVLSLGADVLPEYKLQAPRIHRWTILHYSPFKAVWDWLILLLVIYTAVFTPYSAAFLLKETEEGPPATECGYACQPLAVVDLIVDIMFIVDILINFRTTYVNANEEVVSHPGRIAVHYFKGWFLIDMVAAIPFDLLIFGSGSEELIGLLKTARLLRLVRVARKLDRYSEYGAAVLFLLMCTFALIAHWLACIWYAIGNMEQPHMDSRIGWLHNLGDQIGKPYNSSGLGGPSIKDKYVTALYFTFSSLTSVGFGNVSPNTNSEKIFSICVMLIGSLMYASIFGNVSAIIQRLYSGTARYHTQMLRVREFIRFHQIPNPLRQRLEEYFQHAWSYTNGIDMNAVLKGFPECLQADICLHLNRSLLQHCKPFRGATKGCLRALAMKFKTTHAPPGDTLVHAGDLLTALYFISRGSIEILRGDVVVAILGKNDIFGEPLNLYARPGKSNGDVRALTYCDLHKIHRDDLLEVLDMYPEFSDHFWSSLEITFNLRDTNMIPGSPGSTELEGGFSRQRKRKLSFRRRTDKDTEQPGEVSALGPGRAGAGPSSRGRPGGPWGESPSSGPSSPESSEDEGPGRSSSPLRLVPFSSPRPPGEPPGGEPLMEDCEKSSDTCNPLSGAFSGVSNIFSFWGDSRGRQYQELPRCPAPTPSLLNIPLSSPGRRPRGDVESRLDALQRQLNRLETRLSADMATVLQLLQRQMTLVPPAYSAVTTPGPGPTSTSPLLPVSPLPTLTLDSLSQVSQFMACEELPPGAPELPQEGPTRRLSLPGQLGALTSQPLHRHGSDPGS

Structure (SMILES)	hERG current change (%, negative = inhibition) at 10uM
O=C(O)C(=O)O.c1ccc(COc2ccc(OCCCNC3CCCC3)cc2)cc1	-57.1%
COc1ccc2oc(C(=O)OCC(=O)N3CC(C)CC(C)C3)c(C)c2c1 (centres unmarked)	-56.1%
Brc1ccc(C2Nc3cccc4cccc(c34)N2)s1	7.9%
COc1cccc(SCc2noc(C(=O)NCC3CCCO3)c2C(=O)O)c1 (centres unmarked)	11.9%
COc1ccc(C(CNC(=O)c2ccc(C)c(S(=O)(=O)Nc3ccccc3OC)c2)N2CCCC2)cc1 (centres unmarked)	-66.2%
Cc1cc(NC(=O)c2ccc(S(=O)(=O)N(C)CC3CCCO3)cc2)no1 (centres unmarked)	2.09%
Cc1cc(C)c2c(CCl)cc(=O)oc2c1	-1.06%
c1ccc2c(c1)nc(Nc1ccc(N3CCCCC3)cc1)c1nncn12	-13.8%
COc1cccc(-c2nnc(SCC(N)=O)n2-c2ccc(Cl)cc2)c1	-9.7%
C=CCN(c1ccccc1)S(=O)(=O)c1cccc(C(=O)NCC(c2cccs2)N2CCOCC2)c1 (centres unmarked)	-18.7%
CCCC(c1nnnn1CCOC)N1CCN(c2nc3ccccc3s2)CC1 (centres unmarked)	-66.2%
Cc1ccc(C(=O)N2CCC(C(=O)NCc3ccco3)CC2)cc1	-11.3%
CCc1ccc2c(c1)c(N=NC1=NC(=O)CS1)c(O)n2C	0.556%
CCOC(=O)c1c(NC(=O)Nc2ccc(F)cc2)sc2c1CCN(C)C2	-26%
CC(=O)c1ccc(N2CCN(C(=O)/C=C/c3ccc4ccccc4n3)CC2)cc1	-54.4%
COc1ccccc1NC(=O)C(C)OC(=O)c1ccc(-n2cnnn2)cc1 (centres unmarked)	-87.5%
O=C(c1cnsn1)N1CCC(CO)(Cc2cccc(F)c2)CC1	10.8%
COc1cc(CNCCCN2CCOCC2)cc(Br)c1OCc1ccc(Cl)cc1.Cl	-35.5%
O=C1CCCc2c1cc(C(=O)Nc1ccc(Br)cn1)c(=O)n2-c1ccccc1	-2.93%
Cc1ccc(NC(=O)CSc2nc3ccccc3c(=O)n2CCCC(=O)NCCCN2CCOCC2)cc1C	-69.1%
COc1ccc(CCNC(=O)c2ccc3nc(-c4ccco4)c(-c4ccco4)nc3c2)cc1OC	-0.346%
CCn1nc(NS(=O)(=O)c2ccccc2)c2cc3cc(C)ccc3nc21	3.38%
COC(=O)Nc1ccc(S(=O)(=O)NNC(=O)c2c(O)c3ccccc3n(C)c2=O)cc1	25.9%

Structure (SMILES)	hERG current change (%, negative = inhibition) at 10uM
O=C([O-])c1cc(-c2ccccc2)cc(-c2ccccc2)[n+]1Cc1ccccc1	-10.1%
CSc1nnc(CNC(=O)c2ccccc2)n1-c1cccc(C)c1	-6.07%
Cn1c(SCC(=O)NNC(=O)c2ccccc2O)nnc1-c1ccccc1	18%
CCN1CCN(C(=O)c2ccc(CSc3ccc(C)cc3)cc2)CC1	-63.6%
Cc1nc2cc(-c3ccc(Cl)cc3)nn2c(C)c1CCC(=O)NCc1ccco1	-41.9%
O=C(Cc1cccs1)NNC(=S)NC(=O)c1ccc(F)c(F)c1	12.2%
CCOc1ccc(C(=O)c2cc([N+](=O)[O-])ccc2N2CCOCC2)cc1	-20.4%
CCN(CC)S(=O)(=O)c1ccc(OC)c(NC(=O)CC2CCCC2)c1	-10.8%
CNC(=S)N(Cc1ccc(OC)cc1)Cc1cc2cc(C)ccc2[nH]c1=O	18%
COc1ccc2cc(C(=O)C3CCCN(C(=O)c4cc(=O)n(C)c(=O)n4C)C3)ccc2c1 (centres unmarked)	-38.4%
CCOC(=O)C1(Cc2ccccc2C(F)(F)F)CCN(C(=O)c2cc(C(C)=O)n[nH]2)CC1	-57.2%
N#Cc1c(-c2ccccc2)nc(-c2ccncc2)[nH]c1=O	-71.5%
COc1ccc(C(=O)Nc2ncccc2C)cc1S(=O)(=O)N1CCCc2ccccc21	9.01%
CCOc1ccc(OCc2ccc(C(=O)N(CC)CC)cc2)cc1	2.22%
O=C(c1ccc(N2CCCCC2)c([N+](=O)[O-])c1)N1CCN(c2ccccn2)CC1	-66.8%
CCn1c(SCC(=O)Nc2ccc(N3CCOCC3)cc2)nnc1-c1ccc(OC)cc1	-14.8%
O=C(NCCCN1CCOCC1)C(=O)NCc1ccco1	-1.68%
COc1ccc(Cl)cc1NC(=S)NCc1ccccn1	9%
Cc1cc(F)ccc1N1CCC(N2CCN(C)C(CCO)C2)CC1 (centres unmarked)	22.1%
COc1ccc(C(=O)Nn2cnc3ccccc3c2=O)cc1[N+](=O)[O-]	-4.64%
Cc1cccc(N2CCN(Cc3nc(-c4cccc(Cl)c4)oc3C)CC2)n1	-21%
CCc1cc(=O)oc2cc(OC(C)C(=O)NCCCn3ccnc3)ccc12 (centres unmarked)	9.41%
COc1ccc(CN2CCN(Cc3ccco3)CC2)cc1OC.O=C(O)C(=O)O	1.22%

Structure (SMILES)	hERG current change (%, negative = inhibition) at 10uM
C/C(=N/NC(=O)c1cc(C(C)C)[nH]n1)c1cccs1	7.16%
O=C(NCCCn1ccnc1)c1cc([N+](=O)[O-])cc([N+](=O)[O-])c1	-4.05%
CC1CCN(CCCNC(=O)c2cc3c(Cl)nc4ccccc4c3s2)CC1	-66.2%
CCc1ccccc1NC(=O)COc1ccc2oc(-c3ccc(OC)cc3)cc(=O)c2c1	5.29%
Cc1ccc(NC(=O)N2CCN(C(=O)c3ccco3)CC2)cc1Cl	-2.38%
CCOc1ccc(C2CC(c3ccc(CC)cc3)Nc3nc(N)nn32)cc1 (centres unmarked)	1.96%
CCN(CC)CCCn1c2c(c(SCC(=O)Nc3cc(C)on3)nc1=O)CCC2	-2.43%
COc1ccc(-c2cc(=O)oc3cc(OC(C)C(=O)O)ccc23)cc1 (centres unmarked)	6.26%
Cl.O=C(OC[C@@H]1CCCN2CCCC[C@H]12)c1cc2ccccc2oc1=O	-50.1%
Cc1ccc(NC(=O)C2CCCN(S(=O)(=O)c3c(C)noc3/C=C/N(C)C)C2)cc1F (centres unmarked)	-1.44%
Cc1ccc(-c2nn(CC(=O)N3CCOCC3)c(=O)c3ccccc23)cc1S(=O)(=O)N(C)C	-22.6%
O=C(c1cc2ccccc2oc1=O)N1CCN(Cc2ccc3c(c2)OCO3)CC1	-53.7%
O=C(c1ccc(Cl)cc1)N1N=CCC1(O)c1ccc(Cl)cc1 (centres unmarked)	15.7%
Cc1cccc(NC(=O)CN2C(=O)COc3ccc(Cl)cc32)c1C	8.74%
COc1ccc(-c2c(C)n([O-])c3c([n+]2=O)CCCC3)c(OC)c1	6.26%
CCOC(=O)C1CCN(S(=O)(=O)c2ccc3c(c2)CC(=O)N3C)CC1	-22%
COc1ccc(N2C(=O)CCC2=O)c(OC)c1	20.7%
CC1CCN(CCc2nc3cc(NS(=O)(=O)c4ccc(F)cc4)ccc3n2C)CC1	-70.8%
Cc1ccc(-c2c[n+](Cc3ccc(Cl)cc3)c3n2CCC3)cc1.[Cl-]	-41.6%
CCN1CCN(CC(=O)Nc2nc3ccccc3s2)CC1.O=CO	-22.7%
O=C(Nc1ccccc1)c1cccn(Cc2ccccc2)c1=O	13.7%
CC(C)c1ccc(/C=C2\SC(N3CCCC3)=NC2=O)cc1	-37.1%
Cc1cccc(N2CCN(c3cc(C)nc4nnnn34)CC2C)c1 (centres unmarked)	-53.1%

Structure (SMILES)	hERG current change (%, negative = inhibition) at 10uM
COc1ccc(OCCCN2CCc3ccccc3C2)cc1.Cl	-47.5%
COc1ccc2ccccc2c1CNCCc1ccccc1.Cl	-53.1%
COc1ccc(CNC(=O)Cn2cc([N+](=O)[O-])cn2)cc1	16.1%
Cc1ccc(N(C(=O)Cn2nnc3ccccc32)C(C(=O)NCc2ccccc2)c2ccccn2)cc1 (centres unmarked)	-45.5%
COc1ccc(NC(=O)C(=O)NNC(=O)C(C)Oc2ccc(Cl)cc2Cl)cc1 (centres unmarked)	19%
CCOc1ccc(CCNC(=O)CN2C(=O)COc3ccc(S(=O)(=O)N4CCOCC4)cc32)cc1	-6.84%
O=C(N/N=C/c1cccnc1)c1cccc(F)c1	2.67%
Clc1ccc(-n2nnnc2-c2cnc3ccc(Cl)cc3c2-c2ccccc2)cc1	5.46%
Cc1sc2ncnc(NCC3CCCO3)c2c1C.Cl (centres unmarked)	-1.4%
COC(=O)c1ccc(COC(=O)CNC(=O)CNC(=O)c2ccc(OC)cc2)cc1	-6.8%
CCOc1ccc(C(=O)OCC(=O)NCCCc2ccccc2)cc1	0.425%
CCOC(=O)N1CCN(C(=O)C2CCN(C(=O)c3ccc([N+](=O)[O-])cc3)CC2)CC1	-72%
COc1ccc(C2=NS(=O)(=O)N(C)C(C(=O)N3CCOCC3)=C2)cc1OC	-2.16%
Cn1c(=O)n(C)c2cc(NS(=O)(=O)c3ccccc3)ccc21	4.09%
OC(CNCc1ccccc1Cl)COc1ccc(F)cc1 (centres unmarked)	-21.3%
COc1cccc(-c2cc(C(F)(F)F)n3nc(C(=O)N4CCCCC4c4cccnc4)cc3n2)c1 (centres unmarked)	-23.1%
Cc1ccc(-n2c(CSc3nc(C)cc(C)n3)nnc2SCC(=O)N2CCCC2)cc1	-8.81%
CC(Oc1ccc(F)cc1F)C(=O)NNC(=S)NCC1CCCO1 (centres unmarked)	9.12%
CC(C)(C)NC(=O)NCc1ccco1	8.48%
COc1ccccc1NC(=O)c1ccc([N+](=O)[O-])cc1[N+](=O)[O-]	-19.6%
